Test results reported in the supplement of paper PMC8728848.
Shown is part of a subset that was picked to be rich in the strongest signals.

Assays:
Test in all cases: glycan array binding signal (z-score within array); higher = stronger binding
Settings in all cases: glycan notation: IUPAC condensed, linker removed
Fuc(a1-2)Gal = target: Fuc(a1-2)Gal
Summary of the method: (§1)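 The binding signal is a Z-score computed within each array. Data were drawn from 3228 arrays in the Consortium for Functional Glycomics database, restricted to those with a known protein sequence. Scores were averaged over arrays of the same protein sequence at different concentrations or buffers, and over linkers, and negative values can be taken as non-binding.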

[1] = target: Fuc(a1-2)Gal(b1-3)GalNAc(a1-3)[Fuc(a1-2)]Gal(b1-4)GlcNAc
Summary of the method: as §1

[2] = target: Fuc(a1-2)Gal(b1-3)[Fuc(a1-4)]GlcNAc(b1-3)[Gal(b1-4)GlcNAc(b1-6)]Gal(b1-4)Glc
Summary of the method: as §1

[3] = target: Fuc(a1-2)Gal(b1-4)GlcNAc(b1-2)Man(a1-3)[Fuc(a1-2)Gal(b1-4)GlcNAc(b1-2)Man(a1-6)]Man(b1-4)GlcNAc(b1-4)[Fuc(a1-6)]GlcNAc
Summary of the method: as §1

[4] = target: Fuc(a1-2)Gal(b1-4)GlcNAc(b1-3)[Fuc(a1-3)[Gal(b1-4)]GlcNAc(b1-6)]Gal(b1-4)Glc
Summary of the method: as §1

[5] = target: Fuc(a1-2)Gal(b1-4)GlcNAc(b1-6)GalNAc
Summary of the method: as §1

[6] = target: Fuc(a1-2)Gal(b1-4)[Fuc(a1-3)]GlcNAc(b1-2)Man(a1-3)[Fuc(a1-2)Gal(b1-4)[Fuc(a1-3)]GlcNAc(b1-2)Man(a1-6)]Man(b1-4)GlcNAc(b1-4)[Fuc(a1-6)]GlcNAc
Summary of the method: as §1

[7] = target: Fuc(a1-2)[Gal(a1-3)]Gal(b1-3)GlcNAc(b1-2)Man(a1-3)[Fuc(a1-2)[Gal(a1-3)]Gal(b1-3)GlcNAc(b1-2)Man(a1-6)]Man(b1-4)GlcNAc(b1-4)GlcNAc
Summary of the method: as §1

[8] = target: Fuc(a1-2)[Gal(a1-3)]Gal(b1-3)GlcNAc(b1-6)GalNAc
Summary of the method: as §1

[9] = target: Fuc(a1-2)[Gal(a1-3)]Gal(b1-4)GlcNAc
Summary of the method: as §1

[10] = target: Fuc(a1-2)[GalNAc(a1-3)]Gal(b1-4)GlcNAc(b1-2)Man(a1-3)[Fuc(a1-2)[GalNAc(a1-3)]Gal(b1-4)GlcNAc(b1-2)Man(a1-6)]Man(b1-4)GlcNAc(b1-4)[Fuc(a1-6)]GlcNAc
Summary of the method: as §1

[11] = target: Fuc(a1-2)[GalNAc(a1-3)]Gal(b1-4)[Fuc(a1-3)]GlcNAc(b1-3)GalNAc
Summary of the method: as §1

[12] = target: Fuc(a1-3)[Gal(b1-4)]GlcNAc(b1-6)GalNAc
Summary of the method: as §1

[13] = target: Gal(a1-3)Gal(b1-4)GlcNAc(b1-2)Man
Summary of the method: as §1

[14] = target: Gal(b1-3)GalNAc(b1-4)Gal(b1-4)Glc
Summary of the method: as §1

[15] = target: Gal(b1-3)[Neu5Ac(b2-6)]GalNAc
Summary of the method: as §1

Gal(b1-4)GlcNAc(b1-2)Man = target: Gal(b1-4)GlcNAc(b1-2)Man
Summary of the method: as §1

[16] = target: Gal(b1-4)GlcNAc(b1-2)Man(a1-3)[Gal(b1-4)GlcNAc(b1-2)Man(a1-6)]Man(b1-4)GlcNAc(b1-4)[Fuc(a1-6)]GlcNAc
Summary of the method: as §1

[17] = target: Gal(b1-4)GlcNAc(b1-2)[Gal(b1-4)GlcNAc(b1-4)]Man(a1-3)[Gal(b1-4)GlcNAc(b1-2)[Gal(b1-4)GlcNAc(b1-6)]Man(a1-6)]Man(b1-4)GlcNAc(b1-4)GlcNAc
Summary of the method: as §1

[18] = target: Gal(b1-4)GlcNAc(b1-2)[Gal(b1-4)GlcNAc(b1-6)]Man(a1-6)[Gal(b1-4)GlcNAc(b1-2)Man(a1-3)]Man(b1-4)GlcNAc(b1-4)[Fuc(a1-6)]GlcNAc
Summary of the method: as §1

[19] = target: Gal(b1-4)GlcNAc(b1-3)Gal(b1-4)GlcNAc(b1-2)Man(a1-3)[Gal(b1-4)GlcNAc(b1-3)Gal(b1-4)GlcNAc(b1-2)Man(a1-6)]Man(b1-4)GlcNAc(b1-4)[Fuc(a1-6)]GlcNAc
Summary of the method: as §1

[20] = target: Gal(b1-4)GlcNAc(b1-3)Gal(b1-4)GlcNAc(b1-2)[Gal(b1-4)GlcNAc(b1-3)Gal(b1-4)GlcNAc(b1-6)]Man(a1-6)[Gal(b1-4)GlcNAc(b1-3)Gal(b1-4)GlcNAc(b1-2)Man(a1-3)]Man(b1-4)GlcNAc(b1-4)[Fuc(a1-6)]GlcNAc
Summary of the method: as §1

[21] = target: Gal(b1-4)GlcNAc(b1-3)Gal(b1-4)GlcNAc(b1-3)Gal(b1-4)GlcNAc(b1-2)[Gal(b1-4)GlcNAc(b1-3)Gal(b1-4)GlcNAc(b1-3)Gal(b1-4)GlcNAc(b1-6)]Man(a1-6)[Gal(b1-4)GlcNAc(b1-3)Gal(b1-4)GlcNAc(b1-3)Gal(b1-4)GlcNAc(b1-2)Man(a1-3)]Man(b1-4)GlcNAc(b1-4)[Fuc(a1-6)]GlcNAc
Summary of the method: as §1

[22] = target: Gal(b1-4)GlcNAc(b1-3)Gal(b1-4)GlcNAc(b1-3)Gal(b1-4)GlcNAc(b1-3)Gal(b1-4)GlcNAc(b1-2)Man(a1-3)[Gal(b1-4)GlcNAc(b1-3)Gal(b1-4)GlcNAc(b1-3)Gal(b1-4)GlcNAc(b1-3)Gal(b1-4)GlcNAc(b1-2)Man(a1-6)]Man(b1-4)GlcNAc(b1-4)GlcNAc
Summary of the method: as §1

[23] = target: Gal(b1-4)GlcNAc(b1-3)Gal(b1-4)GlcNAc(b1-3)Gal(b1-4)GlcNAc(b1-3)Gal(b1-4)GlcNAc(b1-2)[Gal(b1-4)GlcNAc(b1-3)Gal(b1-4)GlcNAc(b1-3)Gal(b1-4)GlcNAc(b1-3)Gal(b1-4)GlcNAc(b1-6)]Man(a1-6)[Gal(b1-4)GlcNAc(b1-3)Gal(b1-4)GlcNAc(b1-3)Gal(b1-4)GlcNAc(b1-3)Gal(b1-4)GlcNAc(b1-2)Man(a1-3)]Man(b1-4)GlcNAc(b1-4)[Fuc(a1-6)]GlcNAc
Summary of the method: as §1

B1: ECL (Erythrina cristagalli), Q6YD91 (protein)
chain: VETISFSFSEFEPGNNDLTLQGAAIITQSGVLQLTKINQNGMPAWDSTGRTLYTKPVHIWDMTTGTVASFETRFSFSIEQPYTRPLPADGLVFFMGPTKSKPAQGYGYLGVFNNSKQDNSYQTLAVEFDTFSNPWDPPQVPHIGIDVNSIRSIKTQPFQLDNGQVANVVIKYDASSKILLAVLVYPSSGAIYTIAEIVDVKQVLPEWVDVGLSGATGAQRDAAETHDVYSWSFHASLPETND
glycan array binding signal (z-score) (Fuc(a1-2)Gal): -0.188 | glycan array binding signal (z-score) [1]: -0.443 | glycan array binding signal (z-score) [2]: -0.094 | glycan array binding signal (z-score) [3]: -0.031 | glycan array binding signal (z-score) [4]: 0.053 | glycan array binding signal (z-score) [5]: -0.165 | glycan array binding signal (z-score) [6]: -0.185 | glycan array binding signal (z-score) [7]: -0.173 | glycan array binding signal (z-score) [8]: -0.206 | glycan array binding signal (z-score) [9]: -0.306 | glycan array binding signal (z-score) [10]: -0.274 | glycan array binding signal (z-score) [11]: 0.775 | glycan array binding signal (z-score) [12]: 0.251 | glycan array binding signal (z-score) [13]: -0.116 | glycan array binding signal (z-score) [14]: -0.141 | glycan array binding signal (z-score) [15]: -0.546 | glycan array binding signal (z-score) (Gal(b1-4)GlcNAc(b1-2)Man): -0.311 | glycan array binding signal (z-score) [16]: 0.114 | glycan array binding signal (z-score) [17]: 4.03 | glycan array binding signal (z-score) [18]: 5.09 | glycan array binding signal (z-score) [19]: 4.13 | glycan array binding signal (z-score) [20]: 6.18 | glycan array binding signal (z-score) [21]: 5.28 | glycan array binding signal (z-score) [22]: 3.58 | glycan array binding signal (z-score) [23]: 5.63
